Results filed as inconclusive are left out. Active and inactive are the calls of the source. Unless noted, calls come from the whole dose curve.
How the values were obtained:
[1] = Nuclear factor erythroid 2-related factor 2/antioxidant responsive element (Nrf2/ARE) small molecule agonists: qHTS cell viability counter screen in human keratinocytes (AID 1919968; active = well fitted curve in the direction sought with a large enough effect in the repeat runs; an effect the other way counts as inactive or inconclusive; note: nearly all actives have a fitted effect of over 55% in size)
In short: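 Stably transfected HaCaT (KeratinoSens), 1,500/well. Test agents in DMSO were applied for 23 h, 37 C/5% CO2. CellTiter-Fluor was incubated 1 h before the fluorescence read.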

[2] = Nuclear factor erythroid 2-related factor 2/antioxidant responsive element (Nrf2/ARE) small molecule agonists: luciferase reporter gene qHTS assay in human keratinocytes (AID 1919969); note: nearly all actives have a fitted effect of over 35% in size
[3] = biological target: Gonadotropin-releasing hormone receptor (Homo sapiens) (UniProt P30968); test: Human gonadotropin-releasing hormone receptor (GnRHR) small molecule agonists, calcium flux assay in GnRHR-HEK293 cells (AID 1920063); note: nearly all actives have a fitted effect of over 35% in size
Sequence of Gonadotropin-releasing hormone receptor (Homo sapiens) (P30968 whole entry, looked up): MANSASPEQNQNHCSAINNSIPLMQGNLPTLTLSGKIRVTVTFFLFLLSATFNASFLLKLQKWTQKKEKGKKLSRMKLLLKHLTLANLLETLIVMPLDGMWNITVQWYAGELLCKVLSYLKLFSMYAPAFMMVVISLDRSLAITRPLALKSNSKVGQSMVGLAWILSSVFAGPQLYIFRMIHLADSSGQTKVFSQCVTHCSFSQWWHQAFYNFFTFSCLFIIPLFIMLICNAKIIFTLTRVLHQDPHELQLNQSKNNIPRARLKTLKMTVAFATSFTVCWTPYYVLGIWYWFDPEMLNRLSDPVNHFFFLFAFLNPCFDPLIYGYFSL
In short: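 Stable human GnRHR HEK293 line. 18 h plating, then calcium dye for 1 h at 37 C. Agonist-mode compound addition from DMSO stocks; fluorescence monitored 3 min.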

[4] = biological target: KiSS-1 receptor (Homo sapiens) (UniProt Q969F8); test: Human kisspeptin (KISS1R) small molecule agonists, calcium flux assay in KISS1R-HEK293 cells (AID 1920064; active = well fitted curve in the direction sought with a large enough effect in the repeat runs; an effect the other way counts as inactive or inconclusive)
Sequence of KiSS-1 receptor (Homo sapiens) (Q969F8 whole entry, looked up): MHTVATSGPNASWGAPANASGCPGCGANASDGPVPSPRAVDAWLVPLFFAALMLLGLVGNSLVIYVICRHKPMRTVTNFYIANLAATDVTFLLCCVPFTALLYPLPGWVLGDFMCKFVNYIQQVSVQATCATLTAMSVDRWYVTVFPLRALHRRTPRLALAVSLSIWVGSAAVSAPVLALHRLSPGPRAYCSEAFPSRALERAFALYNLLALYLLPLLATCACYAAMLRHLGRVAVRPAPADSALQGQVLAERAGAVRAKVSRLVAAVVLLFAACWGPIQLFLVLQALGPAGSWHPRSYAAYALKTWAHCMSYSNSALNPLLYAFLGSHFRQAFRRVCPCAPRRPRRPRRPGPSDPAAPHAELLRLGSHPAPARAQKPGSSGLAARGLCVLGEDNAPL
In short: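 After overnight (18 h) culture at 37 C/5% CO2, human KISS1R-HEK293 cells received calcium dye for 1 h, then test compound; emission at 540 nm (excitation 480 nm) was tracked for 3 min.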

[5] = G protein-coupled receptor (GPCR) small molecule agonists, calcium flux assay: HEK293 wild type cell line counter screen (AID 1920065)
In short: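 Following 18 h incubation at 37 C/5% CO2, plates got calcium dye for 1 h; compounds, ATP or DMSO were then pinned in and fluorescence followed kinetically (480/540 nm).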

[6] = p53 small molecule agonists, cell-based qHTS assay with human liver microsomes: qHTS cell viability counter screen (AID 1963579); note: nearly all actives have a fitted effect of over 45% in size
In short: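 Metabolically activated exposure: compounds, human liver microsomes and NADPH (0.5 mg/mL final apiece) were added to p53RE-bla cells seeded 5 h earlier, left 16 h at 37 C, and then assessed for viability by CellTiter-Glo luminescence.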

[7] = p53 small molecule agonists, cell-based qHTS assay: qHTS cell viability counter screen (AID 1963581); note: nearly all actives have a fitted effect of over 45% in size
In short: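 qHTS counter screen: 16 h compound exposure at 37 C of p53RE-bla HCT-116 cells (4,000 per well, seeded 5 h prior), cell viability by ATP luminescence.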

[8] = p53 small molecule agonists, cell-based qHTS assay (AID 1963582; active = well fitted activation curve with a large enough effect in the signal ratio in the repeat runs, not every such curve was filed as active; the % refers to the signal ratio)
In short: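 Measured: fluorescence from cleaved LiveBLAzer substrate. System: p53RE-bla cells, 16 h compound treatment at 37 C, 2 h substrate step at room temperature.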

[9] = biological target: 5-hydroxytryptamine receptor 2A (Homo sapiens) (UniProt P28223); test: 5-hydroxytryptamine receptor 2A (HTR2A) small molecule antagonists, cell-based qHTS assay (AID 1963586); note: nearly all actives have a fitted effect of over 45% in size
Sequence of 5-hydroxytryptamine receptor 2A (Homo sapiens) (P28223 whole entry, looked up): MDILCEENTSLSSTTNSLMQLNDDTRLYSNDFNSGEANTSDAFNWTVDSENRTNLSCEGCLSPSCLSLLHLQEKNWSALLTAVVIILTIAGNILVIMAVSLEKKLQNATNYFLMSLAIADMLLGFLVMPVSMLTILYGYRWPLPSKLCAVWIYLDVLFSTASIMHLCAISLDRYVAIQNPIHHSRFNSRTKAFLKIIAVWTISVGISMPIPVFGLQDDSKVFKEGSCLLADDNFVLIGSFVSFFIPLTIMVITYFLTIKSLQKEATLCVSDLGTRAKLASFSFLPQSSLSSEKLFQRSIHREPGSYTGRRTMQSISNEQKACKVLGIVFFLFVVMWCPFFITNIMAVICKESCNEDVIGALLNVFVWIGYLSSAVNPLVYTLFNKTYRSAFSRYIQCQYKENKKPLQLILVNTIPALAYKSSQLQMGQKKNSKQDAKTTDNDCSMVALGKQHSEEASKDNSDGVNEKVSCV
In short: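 CHO cells stably expressing human HTR2A were plated for 18 h at 37 C, then loaded with calcium dye for 1 h. Compounds were preincubated 5 min at room temperature before DOI (4 nM solution) was added. Kinetic fluorescence was read for 3 min.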

[10] = biological target: 5-hydroxytryptamine receptor 2A (Homo sapiens) (UniProt P28223); test: 5-hydroxytryptamine receptor 2A (HTR2A) small molecule agonists, cell-based qHTS assay (AID 1963587); note: nearly all actives have a fitted effect of over 30% in size
In short: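 CHO cells stably expressing human HTR2A, plated 18 h, loaded with calcium dye 1 h at 37 C. Agonist mode: compounds added and intracellular calcium fluorescence recorded kinetically for 2 min at 1 sec intervals.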

[11] = biological target: Muscarinic acetylcholine receptor M1 (Homo sapiens) (UniProt P11229); test: Cholinergic receptor muscarinic 1 (CHRM1) small molecule antagonists, cell-based qHTS assay (AID 1963588); note: nearly all actives have a fitted effect of over 40% in size
Sequence of Muscarinic acetylcholine receptor M1 (Homo sapiens) (P11229 whole entry, looked up): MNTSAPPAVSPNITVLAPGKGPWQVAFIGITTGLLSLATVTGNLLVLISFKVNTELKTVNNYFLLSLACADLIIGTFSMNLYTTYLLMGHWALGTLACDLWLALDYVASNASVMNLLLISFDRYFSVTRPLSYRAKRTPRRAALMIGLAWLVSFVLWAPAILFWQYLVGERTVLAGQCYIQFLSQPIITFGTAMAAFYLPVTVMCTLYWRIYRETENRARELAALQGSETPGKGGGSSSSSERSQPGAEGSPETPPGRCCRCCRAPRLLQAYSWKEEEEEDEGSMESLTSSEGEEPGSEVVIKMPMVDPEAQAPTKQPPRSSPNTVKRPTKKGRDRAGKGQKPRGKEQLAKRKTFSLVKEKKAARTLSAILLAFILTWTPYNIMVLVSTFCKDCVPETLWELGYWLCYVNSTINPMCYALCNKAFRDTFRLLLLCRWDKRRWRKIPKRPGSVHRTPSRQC
In short: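 Compounds were tested at 15 concentrations in three independent runs. Dye-loaded CHRM1-CHO cells were exposed 5 min at room temperature before stimulation by acetylcholine added at 50nM. Intracellular calcium was read kinetically on FDSS for 3 min.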

[12] = cAMP Responsive Elements (CRE) small molecule agonists, cell-based qHTS assay (AID 1963590)
In short: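 Test agents in DMSO were incubated 3 h at 37 C/5% CO2 with CRE-bla HEK 293T cells seeded 18 h earlier; LiveBLAzer B/G FRET substrate was added and read after 2 h at room temperature.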

[13] = biological target: Beta-2 adrenergic receptor (Homo sapiens) (UniProt P07550); test: Adrenergic beta2 receptor (ADRB2) small molecule antagonists, cell-based qHTS assay (AID 1963592); note: series mostly up to about 92 µM; nearly all actives have a fitted effect of over 50% in size
Sequence of Beta-2 adrenergic receptor (Homo sapiens) (P07550 whole entry, looked up): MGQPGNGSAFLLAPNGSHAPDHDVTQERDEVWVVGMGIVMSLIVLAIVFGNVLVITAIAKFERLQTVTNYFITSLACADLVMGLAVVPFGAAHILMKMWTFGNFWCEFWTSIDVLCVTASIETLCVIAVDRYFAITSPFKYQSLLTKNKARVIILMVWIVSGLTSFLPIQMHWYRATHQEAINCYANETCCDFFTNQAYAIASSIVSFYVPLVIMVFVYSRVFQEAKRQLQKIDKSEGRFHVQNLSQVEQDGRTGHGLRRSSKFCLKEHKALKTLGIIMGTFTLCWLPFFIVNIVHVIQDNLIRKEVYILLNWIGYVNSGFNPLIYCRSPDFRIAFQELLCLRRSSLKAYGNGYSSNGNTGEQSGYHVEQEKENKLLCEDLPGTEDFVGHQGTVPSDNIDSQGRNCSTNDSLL
In short: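 Assay format: CHO-ADRB2 cells, 18-20hr seeding at 37C/5% CO2, then compound plus 1nM isoproterenol agonist mix for 0.5hr RT. Homogeneous time-resolved fluorescence cAMP detection after 1hr, expressed as 665/615 nm ratio.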

[14] = biological target: D(2) dopamine receptor (Homo sapiens) (UniProt P14416); test: Dopamine D2 receptor (DRD2) small molecule agonists, cell-based qHTS assay (AID 1963594); note: nearly all actives have a fitted effect of over 35% in size
Sequence of D(2) dopamine receptor (Homo sapiens) (P14416 whole entry, looked up): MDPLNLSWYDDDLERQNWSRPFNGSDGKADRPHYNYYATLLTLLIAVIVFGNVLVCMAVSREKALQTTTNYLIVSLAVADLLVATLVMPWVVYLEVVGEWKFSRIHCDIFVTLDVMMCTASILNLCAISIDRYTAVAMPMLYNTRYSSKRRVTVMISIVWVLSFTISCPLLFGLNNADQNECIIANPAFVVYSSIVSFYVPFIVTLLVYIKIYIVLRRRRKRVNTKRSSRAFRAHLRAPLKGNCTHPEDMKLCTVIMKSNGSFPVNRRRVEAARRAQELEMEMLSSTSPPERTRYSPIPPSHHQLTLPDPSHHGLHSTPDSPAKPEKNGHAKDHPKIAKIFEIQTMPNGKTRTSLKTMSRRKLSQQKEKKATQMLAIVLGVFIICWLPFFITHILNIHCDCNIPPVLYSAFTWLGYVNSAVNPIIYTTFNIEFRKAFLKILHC
In short: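 HEK293 cells stably expressing human DRD2, pre-treated with PDE inhibitor Ro20-1724 (0.1 mM final) and compound 10 min at room temperature, then stimulated with NKH477 (200nM […]) for 30 min. cAMP read by HTRF (665/620 nm).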

[15] = biological target: Muscarinic acetylcholine receptor M1 (Homo sapiens) (UniProt P11229); test: Cholinergic receptor muscarinic 1 (CHRM1) small molecule agonists, cell-based qHTS assay (AID 1963589); note: nearly all actives have a fitted effect of over 35% in size
In short: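 Kinetic fluorescence (1 s intervals) of calcium-sensitive dye in human M1 CHO cells after compound addition; cells pre-incubated 18 h at 37 C/5% CO2 and dye-loaded 1 h.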

[16] = cAMP Responsive Elements (CRE) small molecule antagonists, cell-based qHTS assay (AID 1963591; active = well fitted inhibition curve with a large enough effect in the signal ratio in the repeat runs, not every such curve was filed as active; the % refers to the signal ratio)
In short: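 Reporter line CRE-bla HEK 293T in dialyzed-FBS DMEM; cells preincubated 18 h, treated 3 h with compound plus NKH477 (0.25 uM final); LiveBLAzer FRET, 2 h RT.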

[17] = biological target: Beta-2 adrenergic receptor (Homo sapiens) (UniProt P07550); test: Adrenergic beta2 receptor (ADRB2) small molecule agonists, cell-based qHTS assay (AID 1963593);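 note: CHO cells stably overexpressing human ADRB2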
In short: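 CHO cells stably over-expressing ADRB2 were plated overnight at 37C, then dosed with compounds plus a stimulation mix containing 100uM IBMX and 25uM Ro-20-1724 for 0.5hr at room temperature. cAMP was measured by HTRF competition, 1hr.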

[18] = biological target: D(2) dopamine receptor (Homo sapiens) (UniProt P14416); test: Dopamine D2 receptor (DRD2) small molecule antagonists, cell-based qHTS assay (AID 1963595; active = well fitted inhibition curve with a large enough effect in the signal ratio in the repeat runs, with a control signal flat; the % refers to the signal ratio)
In short: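 Cells were plated and grown for 24 h at 37 °C. Ro20-1724 (0.1 mM final) went in first, then compound for 10 min. NKH477 (200 nM) with quinpirole (12 nM) followed for 30 min at RT, then HTRF detection reagents for 1 h.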

[19] = p53 small molecule agonists, cell-based qHTS assay with rat liver microsomes: qHTS cell viability counter screen (AID 1963580); note: nearly all actives have a fitted effect of over 45% in size
In short: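 Cytotoxicity counter screen: intracellular ATP measured by CellTiter-Glo luminescence in the same wells as the beta-lactamase reporter read, on HCT-116 p53RE-bla cells exposed 16 h at 37 C to compounds with rat liver microsomes and NADPH, each 0.5 mg/mL final.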

Measured: Potency

O=S(=O)(O)c1ccc(Nc2nc(Nc3ccc(/C=C/c4ccc(Nc5nc(Nc6ccc(S(=O)(=O)O)cc6)nc(N(CCO)CCO)n5)cc4S(=O)(=O)O)c(S(=O)(=O)O)c3)nc(N(CCO)CCO)n2)cc1
not listed: [15] | [16] | [17] | [18] | [19]
inactive: all other assays above

Cc1c(O)cccc1O
not listed: [8] | [19]
inactive: all other assays above

COc1ccc(CCO)cc1
not listed: [7] | [8] | [9] | [13] | [17]
inactive: all other assays above

CC1=C(C(=O)O)N2C(=O)[C@@H](NC(=O)[C@H](N)C3=CCC=CC3)[C@H]2SC1
not listed: [7] | [8] | [9] | [10]
inactive: all other assays above

N[C@@H]1CONC1=O
not listed: [8] | [12] | [19]
inactive: all other assays above

CNC(=O)C(c1ccccc1)c1ccccc1
not listed: [8] | [17] | [19]
inactive: all other assays above

O=C(Cl)c1c(Cl)cccc1Cl
not listed: [8] | [14] | [19]
inactive: all other assays above

Cc1cccc(C(=O)O)c1O
not listed: [8] | [17] | [19]
inactive: all other assays above

CC(C)(C)CC(C)(C)N
not listed: [8] | [17] | [18] | [19]
inactive: all other assays above

— PubChem BioAssay (Tox21)
